# Bioassay records as filed in PubChem BioAssay.
# Most compounds without a hit are left out; they make up all but 0.93% or so of the library.
# 697 NFkB inh: lowers PMA/ionomycin-induced NF-kB signal in 697 B cells; actives 0.33% (n = 330,000); inhibition, % at 4 µM; 697 B-cell NF-kB luciferase reporter, 16 h; in the data active = inhibition above about 35%
# CFTR F508del cor: CFTR F508del correction in bronchial cells; activity (quench increase), % at 7.58 µM; AID 720511; CFBE cells, YFP halide quenching; stimulated with forskolin plus potentiator P3; % fluorescence drop versus neutral controls; actives 0.36% (n = 350,000);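 active = mean added fluorescence quench of at least 8% versus neutral control, with both replicates also reaching 8%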;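 note: cells transiently co-express mutant CFTR-F508del with the halide-sensitive YFP; corrector assay measuring rescue of mutant channel to the surface after 24 h compound exposure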
# HIF act: HIF pathway transcriptional activation; U2OS HRE-luciferase reporter, luminescence; normalized: DMSO 0%, desferrioxamine 100%; activation, % at 7.5 µM (by protocol); actives 0.32% (n = 300,000); AID 1910;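 active = mean activation of at least 10% of the iron chelator positive control signal, with at least half of replicates also reaching 10%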
# Jurkat NFkB inh: lowers PMA/ionomycin-induced NF-kB signal in Jurkat cells; inhibition, % at 4 µM; actives 0.53% (n = 330,000); AID 435003; PMA/ionomycin-induced NF-kB luciferase reporter, luminescence; in the data active = inhibition above about 50%
# Jurkat NFkB conf: lowers PMA/ionomycin-induced NF-kB signal in Jurkat cells | AID 435020 | inhibition, % at 4 µM | Jurkat NF-kB luciferase, 16 h | actives 27% (n = 2,700) | shares compounds with Jurkat NFkB inh;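 active = inhibition reaching about 45% at 4 µM in either replicate, limit read from the data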;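 note: plate controls were PMA/ionomycin stimulated DMSO wells for no effect and unstimulated DMSO wells for full effect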
# 697 NFkB conf: lowers PMA/ionomycin-induced NF-kB signal in 697 B cells. inhibition, % at 4 µM. actives 35% (n = 2,000). shares compounds with 697 NFkB inh. 697 B-cell NF-kB luciferase, 16 h. AID 449746; in the data active = inhibition mostly above about 28%, no sharp cut-off; inactive = mostly below about 22%
# An asterisk follows results filed as active; i = inactive; · = no result shown.
SMILES,697 NFkB inh,CFTR F508del cor,HIF act,Jurkat NFkB inh,Jurkat NFkB conf,697 NFkB conf
c1ccc2sc(NN=C3CCCCCC3)nc2c1,-388.3,·,0.1,-155.9,-91.7,-319.5
CC(C)C(=O)NN(C(=O)c1ccccc1)c1ccccc1,3.0,2.2,0.4,0.8,·,·
Cc1cc(-c2cc(C(=O)NCc3ccccc3)on2)nc(S(C)(=O)=O)n1,51.4*,-6.1,0.4,52.0*,33.5,41.7*
COc1ccccc1Nc1nc(N)nc(CCl)n1,8.4,0.1,-0.9,6.9,·,·
NC(=O)c1c(NC(=O)c2ccccc2F)sc2c1CCCC2,-194.3,-2.2,-24.6,-173.7,-107.6,·
Cc1ccc(O)c(/C=N/NC(=O)c2[nH]ncc2Br)c1,-91.8,0.8,6.9,-24.3,·,·
COc1ccc(NC(=S)N/C(=N/CS(=O)(=O)c2ccccc2)c2ccccc2)cc1,-211.0,·,2.2,-150.6,-9.1,·
Cc1cc(=O)oc2cc(NC(=O)c3ccccc3C(=O)O)ccc12,7.3,-5.3,-10.2,2.3,·,·
COc1ccc(CCNc2ncnc3c2oc2ccccc23)cc1OC,46.9*,9.3*,-0.1,62.0*,57.4*,54.0*
COC(=O)c1ccc(C(=O)NC2CCCc3c2cnn3-c2ccc(C)c(C)c2)cc1 (stereo not drawn),-16.8,10.4*,-1.7,59.7*,59.0*,·
COc1ccc(-c2cnc3c(c2)C(=O)N([C@H](C)CO)C[C@H](C)[C@H](CN(C)C(=O)C2CC2)O3)cc1,·,1.4,·,·,·,·
COc1ccc2[nH]c(C(=O)Nc3cccc(C)n3)cc2c1,-281.1,1.8,0.4,-189.5,-96.5,-231.2
CCC(=O)N(C)C[C@H]1Oc2ncc(C3=CCCC3)cc2C(=O)N([C@@H](C)CO)C[C@H]1C,·,1.2,·,·,·,·
C/C=C/c1ccc2c(c1)O[C@@H](CN(C)CC1CCOCC1)[C@H](C)CN([C@@H](C)CO)S2(=O)=O,·,1.7,·,·,·,·
N#Cc1cc2c(nc1SCC(=O)Nc1nccs1)CCCCC2,-308.9,-2.4,0.9,-229.6,-86.3,-257.6
Fc1ccccc1CSc1nnc(-c2ccccc2)o1,-149.6,·,2.7,-155.8,-64.9,·
Cc1ccc(-c2cnc3c(c2)C(=O)N([C@@H](C)CO)C[C@H](C)[C@H](CN(C)S(C)(=O)=O)O3)cc1,·,1.6,·,·,·,·
CO[C@@H]1CN(C)C(=O)c2cc(NS(=O)(=O)CC(F)(F)F)ccc2OC[C@H](C)N(Cc2nccs2)C[C@H]1C,·,-0.6,·,·,·,·
CCN(CC)c1ccc(C(=O)Nc2cccc(F)c2)cc1,-293.3,·,2.1,-221.2,-144.0,-293.6
CC(=O)N1CCc2c(sc(NC(=O)c3ccc([N+](=O)[O-])o3)c2C#N)C1,·,-6.1,0.5,·,·,·
COC(=O)c1cn[nH]c1NC(=S)Nc1ccc(Cl)c(Cl)c1,-419.8,·,2.3,-277.6,-108.7,-214.8
C=CCn1c(-c2ccc(OC)cc2)csc1=Nc1c(C)n(C)n(-c2ccccc2)c1=O,21.5,·,-0.1,0.7,·,·
COc1cccc(C(=O)Cn2c(=N)n(C)c3ccccc32)c1,-304.2,·,-0.2,-98.3,·,-272.6
CCC(=O)N1C[C@@H](C)[C@@H](OC)CN(C)C(=O)c2cc(NS(=O)(=O)CC)ccc2OC[C@@H]1C,·,0.8,·,·,·,·
O=C(Nc1nc2c(s1)CCCC2)c1ccc(Br)o1,-186.4,·,0.6,-95.1,·,·
SMILES,697 NFkB inh,CFTR F508del cor,HIF act,Jurkat NFkB inh,Jurkat NFkB conf,697 NFkB conf
O=C(/C=C/c1ccc(O)c(O)c1)OCCc1ccccc1,-70.9,2.2,3.4,54.8*,4.2,·
O=C(Nc1ccc2oc(-c3ccccc3Cl)nc2c1)c1ncn[nH]1,-288.5,0.6,1.0,-100.7,·,-194.3
C/C(N)=C(/C#N)C(=O)CSc1nnc(-c2ccc3c(c2)OCO3)o1,-392.3,-2.2,·,-158.3,-96.8,-290.7
CCOC(=O)c1ccc(NC(=O)C2CC3CCC2C3)cc1 (stereo not drawn),-164.4,-2.9,3.2,-153.9,-115.7,·
Cc1cc(-c2ccccc2)n2ncc(-c3ccccc3)c2n1,i,·,-1.2,-202.0,-91.0,i
Cc1ccc(-c2csc(NC(=O)C3CCN(S(=O)(=O)c4cccs4)CC3)n2)cc1,62.4*,·,0.8,63.0*,73.3*,67.2*
COc1cc(-c2noc(C)c2/C=C/c2cccc([N+](=O)[O-])c2)cc(OC)c1OC,-3.1,7.4,1.2,62.0*,50.8*,·
COc1ccc(-c2nc3ccc([N+](=O)[O-])cc3[nH]2)cc1,·,·,0.0,·,·,·
Cc1nn(Cc2c(Cl)cccc2Cl)c(C)c1NC(=O)c1cc(C(C)C)on1,-469.9,-0.2,-0.1,-55.2,·,i
C[C@H](CO)N1C[C@H](C)[C@H](CN(C)S(=O)(=O)c2ccccc2)Oc2ncc(C#Cc3ccc(C(F)(F)F)cc3)cc2C1=O,·,2.9,·,·,·,·
O=C(Nc1ccc(N2CCN(C(=O)c3cccs3)CC2)cc1)c1ccc([N+](=O)[O-])o1,-31.8,-2.6,-6.2,52.3*,21.9,·
Cn1nc(CC(=O)Nc2ccc(N3CCN(C(=O)OC(C)(C)C)CC3)cc2)c2ccccc2c1=O,46.3*,·,2.2,55.2*,53.0*,1.0
COc1cccc(C2=Nn3c(nnc3-c3ccccc3O)SC2)c1,-21.7,·,-1.1,5.5,·,·
O=C(NC1CCCCC1)N1CC(=O)N2[C@H](CO)[C@@H](c3ccc(-c4ccccc4)cc3)[C@H]2C1,·,-3.7,·,·,·,·
CC(=O)Nc1ccccc1OCC(=O)c1cc(C)n(Cc2cccs2)c1C,96.1*,·,1.3,55.6*,57.6*,65.1*
OCCCNc1cc(-c2ccnc(Nc3cccc(Cl)c3)n2)ccn1,85.3*,-7.1,-3.1,98.6*,99.9*,90.8*
O=c1oc2ccccc2cc1-c1nc2ccccc2o1,-97.9,1.4,0.3,-86.0,·,·
O=C(Nc1ccc(-c2nc3ccccc3s2)c(OC(=O)c2ccccc2)c1)c1ccccc1,-171.2,·,3.9,-166.8,-113.2,·
COc1ccccc1/C=C/C=N/Nc1cccc(C(=O)O)c1,-275.3,-4.8,0.1,-113.1,·,-39.0
Cc1cc(C(=O)COC(=O)c2ccccc2Br)c(C)n1CC1CCCO1 (stereo not drawn),-34.5,0.3,-3.7,45.5,·,·
Cc1nc(Nc2ccccc2)sc1-c1ccccc1,-303.1,·,2.0,-164.1,-81.5,-150.9
Cc1cc(N2CCCCC2)n2ncc(-c3ccc(Cl)cc3)c2n1,-309.1,·,2.6,-188.8,-79.9,-214.4
Cc1ccc(OCCN2CCN(c3ncnc4sc(C)c(C)c34)CC2)cc1,43.2*,·,0.0,67.3*,66.1*,55.8*
COc1ccc(NC(=O)Nc2ccc3c(c2)C(=O)N([C@H](C)CO)C[C@H](C)[C@H](CN(C)C(=O)CCC(F)(F)F)OCCCC[C@@H](C)O3)cc1,·,-1.9,·,·,·,·
Cc1cc(C(=O)COC(=O)c2ccccc2O)c(C)n1CC1CCCO1 (stereo not drawn),52.3*,1.0,·,74.4*,86.2*,42.8*
CC(=O)CSc1nc2cc3c(cc2cc1C#N)OCCO3,-304.5,-0.9,-0.2,-191.3,-160.7,-389.1
COc1cccc(NC(=O)N(C)C[C@@H]2Oc3cc(C#Cc4ccc(F)cc4)ccc3S(=O)(=O)N([C@@H](C)CO)C[C@@H]2C)c1,·,0.3,·,·,·,·
O=C(Nc1nccs1)c1ccc2ccccc2c1,-158.1,0.2,1.6,-159.0,-106.0,·
